Bioassay records as filed in PubChem.
MITF TRPM1 inh = reduces MITF-dependent TRPM1 promoter luciferase signal; SK-MEL-5 TRPM1 promoter luciferase, 24 h; 330,000 compounds, 0.83% hits; inhibition, % at 12.5 µM;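 active means mean inhibition across replicates of 60% or more, whatever share of single replicates reaches that level; inconclusive means some that reach 60%, reason not given; inactive means mean inhibition across replicates below 60%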
TWEAK-Fn14 inh = TWEAK-Fn14 signaling inhibition. TWEAK-stimulated Fn14 reporter cells, luciferase luminescence, 8 h. inhibition, % at 10 µM. 360,000 compounds, 2% hits. AID 1159606; in the data active means inhibition above about 50%
EBV LMP1 NFkB = inhibitors of Epstein-Barr LMP1-induced NF-kappaB reporter; LMP1-induced NF-kappaB luciferase reporter cells, luminescence; inhibition, % at 12.5 µM; 350,000 compounds, 0.69% hits; in the data active means inhibition above about 41%; inconclusive means no clear call, values can overlap the other calls;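 further: 0% = neutral control wells and 100% = reference inhibitor control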
TROY signal inh = inhibitors of TROY-dependent NF-kB signaling. Q293 LMP1-TROYcd NF-kB luciferase reporter, 4 h. inhibition, % at 10 µM. 360,000 compounds, 0.98% hits;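 active means compounds whose plate-normalised and pattern-corrected inhibition of the luciferase reporter signal at the single screening dose is 50% or more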
Peg3 promoter = Peg3 promoter activity inhibition; HeLa PEG-Prom luciferase reporter, luminescence, overnight; inhibition, % at 20 µM; 360,000 compounds, 1.7% hits;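 active means inhibition of at least 50% at 20 µM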
Shn3 inh set2 = reduces Shn3 3'UTR luciferase signal in osteoblasts; Clone20 osteoblast Shn3 3'UTR firefly luciferase, 24 h; inhibition, % at 12.5 µM; 360,000 compounds, 0.52% hits;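 active means mean inhibition of at least 75% with every replicate also reaching 75%; inconclusive means mean inhibition at least 75% but some replicate below; inactive means mean inhibition below 75%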;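 further: 0% = median of neutral control wells and 100% = pilot-screen positive control compound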
The depositor's hits bear a star; i = inactive; u = inconclusive; x = no result given. The list is not random: actives were taken first. Their share in the collection is about 4.1%.

SMILES	MITF TRPM1 inh	TWEAK-Fn14 inh	EBV LMP1 NFkB	TROY signal inh	Peg3 promoter	Shn3 inh set2
COc1ccc(CNC(=O)c2nc(S(=O)(=O)Cc3ccccc3)ncc2Cl)cc1	67.4*	72.8*	-6.2	59.2*	104.2*	92.2*
CCC(c1nnnn1-c1c(C)cccc1C)N1CCN(c2ccccn2)CC1 (configuration not stated)	x	1.8	x	-4.7	x	x
O=c1c2ccccc2cnn1CCOc1ccccc1	58.4	97.1*	74.1*	71.8*	43.8	58.2
COc1ccc(C2c3[nH]c4ccccc4c3CCN2Cc2cccn2-c2ncccn2)cc1C (configuration not stated)	13.8	56.3*	6.1	71.2*	-78.5	36.6
Cc1c(C(=O)O/N=C(\N)c2ccccn2)cccc1[N+](=O)[O-]	25.2	67.0*	2.9	-15.5	-19.6	-45.0
CC[N+](C)(C)Cc1ccccc1Br	0.3	-14.1	82.9*	5.4	1.6	2.5
O=C(Nc1ncc([N+](=O)[O-])s1)c1cccc([N+](=O)[O-])c1	4.2	93.4*	14.8	-13.8	-41.5	-61.7
Cc1ccc(-c2nc(N=Nc3ccc(O)cc3)n[nH]2)cc1	-7.7	-6.4	-21.1	-34.2	67.8*	-8.1
O=C(COC(=O)c1cc([N+](=O)[O-])ccc1N1CCOCC1)Nc1ccc(Cl)cc1	1.5	0.3	13.5	7.1	31.1	15.6
O=C(CN1CCN(C(=O)c2cccc(-n3cnnn3)c2)CC1)Nc1ccccc1Cl	6.1	0.1	0.5	1.7	1.2	8.9
CC1(C)SC2c3ccccc3C(=O)N2[C@@H]1C(=O)NCCCN1CCOCC1 (some centres not stated)	-1.3	-20.2	70.6*	-3.5	10.3	-3.5
COC(=O)c1c(NC(=S)NN2CCN(C)CC2)sc2c1CCC(C)C2 (configuration not stated)	50.6	-27.8	-17.8	-7.9	106.7*	17.5
O=C(Nc1cccnc1)C(Cc1ccccc1)n1cccc1 (configuration not stated)	11.1	-11.8	1.1	9.4	0.3	11.3
O=C(NCc1ccccc1)c1c(Cl)nc(Cl)c(Cl)c1Cl	76.9*	92.7*	81.0*	65.7*	101.7*	-4.1
Cc1cc(C(=O)N/N=C/c2ccc(Cl)c([N+](=O)[O-])c2)c(C)n1-c1ccc(F)cc1	62.8*	63.2*	3.3	41.6	105.3*	11.0
O=C(CN1C(=O)c2ccccc2C1=O)Nc1ccccc1C(=O)NC1CCCCC1	-4.3	-7.7	0.1	2.6	2.3	-19.7
COc1ccc(CC(=O)Nc2cccc(-c3nnc(-c4ccccc4)o3)c2)cc1OC	42.5	102.2*	25.1	69.2*	100.3*	63.6
CN(Cc1ccc(F)cc1)C(=O)C(Cc1ccccc1)NC(=O)c1ccccc1 (configuration not stated)	5.9	22.7	0.4	16.1	34.7	16.6
COc1ccccc1CNC(=O)c1oc2ccccc2c1C	-11.2	-3.5	0.0	50.9*	-4.5	6.1
O=C(O)c1ccc(-n2cccc2/C=C2/NC(=O)N(c3cccc(Cl)c3)C2=O)cc1	4.0	10.3	0.0	-11.5	10.5	10.4
COc1ccc2[nH]c3c(=O)n(N)c(=O)[nH]c3c2c1	11.9	2.4	1.8	-29.9	13.7	3.8
Cc1cc(C(=O)N/N=C/c2cccc([N+](=O)[O-])c2)c(C)n1-c1ccccc1	-75.5	-5.7	-14.9	5.0	-155.1	-62.9
O=C(CCc1ccccc1)NC(=S)Nc1ccccc1[N+](=O)[O-]	-8.6	-18.5	14.0	-29.2	-12.5	-7.4
COc1ccc(NC(=S)/N=C(\N)Nc2nc(C)c3ccc(C)cc3n2)cc1	8.9	1.1	9.3	13.5	53.0*	66.1
c1ccc(-c2cc3nc(NCc4cccs4)nc(NCc4ccc5occc5c4)c3s2)cc1	x	-15.0	x	-39.1	63.5*	29.7
COc1cccc2c1C(=O)c1c(O)c3c(c(O)c1C2=O)C[C@@](O)(C(=O)CO)C[C@@H]3OC1CC(N)C(O)C(C)O1 (some centres not stated)	59.9	76.0*	61.9*	-17.5	95.8*	87.2*
CCCOc1ccc(CNC(=O)c2ccc3c(c2)N(CC)CCS3)cc1	x	5.5	-3.3	5.1	2.6	2.1
S=C(N/N=C/c1ccccc1Cl)Nc1cccc(Cl)c1Cl	5.5	-8.6	-5.9	-14.4	1.1	-6.0
CCCCCn1nc(C(=O)N(CC)c2c(N)n(CCCC)c(=O)[nH]c2=O)c2ccccc2c1=O	18.2	0.7	-0.8	-19.0	0.0	-1.5
COc1cc2c(=O)n(CCC(=O)NCC3CCCO3)c(=O)n(CC(=O)c3ccc(Cl)cc3)c2cc1OC (configuration not stated)	6.9	-8.9	-13.0	18.7	14.8	x
